High-throughput results deposited in PubChem BioAssay by National Center for Advancing Translational Sciences (NCATS).
Rows were chosen to be rich in hits. Some 7.9% of all compounds tested hit in one or more screens of this group.
MCF10A rereplic = induces DNA re-replication in MCF 10a normal breast cells; AID 624296; actives 2.9% (n = 350,000); Potency, µM (series often up to 46.1 µM), for inactives: top-dose activity, positive = re-replication, hits mostly activators; MCF 10A DNA re-replication, Hoechst nuclear intensity, 48 h; note: % of control where 0% means no effect; nearly all actives have a fitted effect of over 50% in size
KB-V1 cytotox = kills drug-selected multidrug resistant KB-V1 cells. KB-V1 MDR cells viability, CellTiter-Glo, 72 h. actives 3.4% (n = 400,000). AID 1347076. Potency, µM (series often up to 46.1 µM), actives largely listed as cytotoxic; note: % is set by controls: 0 for no effect and ±100 for the full control effect; nearly all actives have a fitted effect of over 60% in size
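Readout: CellTiter-Glo luminescence, 10 min after addition. Cells: KB-V1 MDR subline, 72 h at 37 degrees C with compound. Analysis: corrected, normalized data fitted to concentration-effect curves.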
KB-3-1 cytotox = kills parental KB-3-1 adenocarcinoma cells; KB-3-1 viability, CellTiter-Glo ATP luminescence, 72 h; Potency, µM (titrated, usually from 46.1 µM), actives largely listed as cytotoxic; actives 1.4% (n = 400,000); AID 1347075; note: % is set by controls: 0 for no effect and ±100 for the full control effect; nearly all actives have a fitted effect of over 60% in size
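Parental KB-3-1 viability, qHTS format: 72 h compound exposure, 37 °C; CellTiter-Glo; media-only wells and DMSO plates as controls; concentration-effect fits on corrected data.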
SW480 rereplic = induces DNA re-replication in SW480 colon adenocarcinoma cells | actives 1.8% (n = 340,000) | Potency, µM (doses to about 46.1 µM), without a hit: at the highest dose re-replication activation, most hits filed as activators | SW480 DNA re-replication, Hoechst DNA content imaging, 48 h | AID 624297; note: % of control where 0% means no effect; nearly all actives have a fitted effect of over 55% in size
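First, 250 cells per well were seeded. Next, compound or vehicle (23 nL) was pinned in, plates sat 48 hr at 37 C. Finally Hoechst was added for 40 min before fluorescence scanning.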
HT1080 IDH1KD tx = kills HT-1080 cells with IDH1 knockdown; actives 2% (n = 360,000); AID 686971; Potency, µM (titrated, usually from 46.1 µM), without a hit: top-dose activity, negative = toxicity, hits mostly cytotoxic; HT-1080 IDH1 knockdown viability, ATP luminescence, 48 h;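 note: 0% = DMSO wells and -100% = cell-free medium wells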
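HT-1080-IDH1KD cells (IDH1 knocked down), 750/well in RPMI with 5% FBS, treated with compound 48 h at 37 degrees C. Viability by CellTiter-Glo luminescence, normalised to DMSO and no-cell wells; concentration-response curves classed.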
HT1080-NT tox = kills 2HG-producing HT-1080-NT fibrosarcoma cells. HT-1080-NT fibrosarcoma viability, CellTiter-Glo ATP luminescence, 48 h. Potency, µM (doses to about 46.1 µM), inactives show at the top dose activity, negative = less viability, hits mostly cytotoxic. actives 1.6% (n = 360,000). AID 686970;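 note: NT is the 2HG producing partner of a matched IDH1 knockdown line; 0% = DMSO-treated cells and -100% = media-only wells without cells; nearly all actives have a fitted effect of over 55% in size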
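HT-1080-NT fibrosarcoma cells (2HG-overproducing), 750 cells/well in RPMI with 5% FBS, dosed after 2 h and incubated 48 h at 37C. CellTiter-Glo luminescence normalized to DMSO and no-cell wells; concentration-response curves fitted and classed.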
Starred values were filed as active, the others as inactive; i = inactive; ? = inconclusive; nt = not tested or not shown; [ ] = remark or other dose. Calls come from the whole dose curve; as a rule, active = well fitted curve in the direction sought with a large enough effect; inconclusive = small, poorly fitted or top-dose-only effect, or another doubt; inactive = no such curve, though single readings can be large; an effect the other way counts as inactive or inconclusive. Potency is the fitted concentration of half-maximal effect.

SMILES	MCF10A rereplic	KB-V1 cytotox	KB-3-1 cytotox	SW480 rereplic	HT1080 IDH1KD tx	HT1080-NT tox
CCOC(=O)CSc1nc2ccc(S(=O)(=O)N3CCOCC3)cc2[nH]1	-0.3%	i	i	1.4%	8.7%	-2.3%
COc1cc(/C=C2/SC(=O)N(Cc3ccccc3)C2=O)ccc1OCc1ccncc1	?	i	?	12.1%	3.3%	6.3%
CCOC(=O)C1(C)NC(c2ccc(N(C)C)cc2)C2C(=O)N(CC)C(=O)C21 (stereo not given)	8.1%	i	i	-1.3%	20.5%	11.9%
CCCCC(=O)Oc1ccccc1C1SCc2cc(C)c(C)cc2CS1	1.8%	i	i	-4.9%[9.22 µM]	-3.8%	-1.0%
O=C(NCCCNC(=O)c1ccccn1)c1ccc(Br)cc1	9.2%	nt	nt	-0.8%	3.0%	-14.5%
Cc1ccc(NC(=O)NC2CCCc3ccccc32)cc1 (stereo not given)	2.5%	i	?	44.1%	-27.9%	-19.5%
COc1ccc(CNC[C@@H](CCCCN(C)Cc2ccc(OC)cc2)N2C[C@H](c3ccccc3)N(CCc3ccc(Cl)c(Cl)c3)C(=O)C2=O)cc1	?	i	i	-8.2%	23.1µM*	18.4µM*
CCC(C)n1cnc2c(c1=O)c1nc3ccccc3nc1n2Cc1ccc(OC)cc1 (stereo not given)	?	14.6µM*	i	9.9%	6.6%	?
CC(C)N1CCC2(CC1)N=C(c1ccc3c(c1)OCO3)CC(c1cc(Cl)ccc1O)N2 (stereo not given)	5.8µM*	?	14.6µM*	?	?	?
Cc1ccc2nc(N3C(=O)C(O)=C(C(=O)c4ccco4)C3c3cccs3)sc2c1 (stereo not given)	20.6µM*	13µM*	i	?	?	?
Nc1cc2ccncc2c2ccccc12	20.6µM*	?	i	?	-0.3%	-6.9%
O=[N+]([O-])c1ccc(N/N=C\c2ccccc2OCc2ccccc2)cc1	?	i	i	?	-3.9%	-20.2%
O=C(CNC(=O)c1ccc(F)cc1)N/N=C/c1cc(Br)ccc1OC(=O)/C=C/c1ccco1	?	i	?	?	?	?
CCOC(=O)c1c(C)[nH]c(C(=O)OCC(=O)Nc2cc(Cl)ccc2OC)c1C	8.7%	9.2µM*	i	?	?	-18.6%[9.24 µM]
CCOc1ccc(S(=O)(=O)N(C)CCO)cc1-c1nc2c(C(C)(C)C)nn(C)c2c(=O)[nH]1	0.8%	10.3µM*	?	-7.9%	-7.4%	-6.0%
CN(C)c1ccc(/C=N/NC(=O)c2ccccc2Cl)cc1	20.6µM*	?	?	2.59µM*	8.2µM*	11.6µM*
CCOC(=O)N1CCN(C(=O)COc2ccc3c(c2)C(=O)CC2(CCN(C(C)=O)CC2)O3)CC1	-3.5%	i	i	-7.5%	13.4%	3.0%
O=C(/C=C/c1ccc(F)cc1)Nc1nc2ccccc2[nH]1	4.1%	nt	nt	-2.2%	nt	nt
CN(C(=O)CSc1nc2ccc(NC(=O)c3ccccc3F)cc2s1)c1ccccc1	nt	i	?	nt	nt	nt
NC(=O)c1ccc(NC(=O)C#Cc2ccccc2)cc1	?	i	23.1µM*	14.6µM*	16.4µM*	20.6µM*
COc1ccc(C)cc1S(=O)(=O)N(C)CC(=O)NC1CCCC1	2.1%	11.6µM*	i	?	0.2%	0.1%
O=[N+]([O-])c1ccc(Oc2ccc(F)cc2)c2ccncc12	?	i	i	-2.2%	-4.4%[9.24 µM]	?
CC(=O)Nc1ccc(NS(=O)(=O)c2cc(-c3cnc(C4CC4)o3)ccc2C)cc1	-5.5%	?	i	-6.1%	-5.9%	-3.9%
CCN(CCNCC(O)COc1ccccc1C(C)C)c1cccc(C)c1 (stereo not given)	?	?	i	-3.1%	18.4µM*	20.6µM*
